# Laboratory results published in PubChem BioAssay (Tox21).
# Values joined by “and” are separate entries in the source; they are usually repeats but may differ in a detail not shown here. Identical values can stand only once. Inconclusive results are not listed. A call without a number means that no potency is given here. Where a structure was tested more than once in an assay, its records may differ in their call. Active and inactive are the calls of the source. Unless noted, the call rests on the fitted dose curve; in most records, active means well fitted curve in the direction sought with a large enough effect in the repeat runs; inconclusive means weak or mixed curves; inactive means no such curve, though single readings can be large; an effect the other way counts as inactive or inconclusive.
# How the values were obtained:
# [1] = qHTS RealTime-Glo MT Cell Viability Assay in HEK293 cells - 24 hour (AID 1224886); further: top concentration of the series differs between compounds; nearly all actives have a fitted effect of over 50% in size
# Method in brief: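 Homogeneous bioluminescent viability format in HEK293 cells (600 cells/well). Following 5 h at 37 C/5% CO2, 23 nL compound was pintooled; the signal was measured repeatedly during 40 h incubation.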
# [2] = qHTS RealTime-Glo MT Cell Viability Assay in HEK293 cells - 8 hour (AID 1224887); further: top concentration of the series differs between compounds; nearly all actives have a fitted effect of over 50% in size
# Method in brief: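 HEK293 cells mixed with RealTime-Glo reagents (NanoLuc plus cell-permeant prosubstrate) at 600 cells/well, preincubated 5 h at 37 C/5% CO2, then given 23 nL compound in DMSO. Nonlytic luminescence from viable cells was read at 0, 8, 16, 24, 32 and 40 h.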
# [3] = A CellTox Green Cytotoxicity Assay to monitor cytotoxicity in HEK293 cells - 16 hour (AID 1224888); further: nearly all actives have a fitted effect of over 35% in size
# Method in brief: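 HEK293 cells premixed with CellTox Green dye were seeded at 600 cells/well and left 5 h at 37 C/5% CO2 before pin transfer of 23 nL compound in DMSO. Fluorescence from dye bound to dead-cell DNA was read during 40 h treatment.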
# [4] = A CellTox Green Cytotoxicity Assay to monitor cytotoxicity in HepG2 cells - 8 hour (AID 1224890); further: nearly all actives have a fitted effect of over 45% in size
# Method in brief: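 HepG2 cells were seeded together with the CellTox Green dye at 600 cells/well, left 5 h at 37 C/5% CO2, then given compounds in DMSO. Fluorescence from dye bound to dead-cell DNA was read repeatedly over 40 h of treatment at 37 C.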
# [5] = qHTS assay to identify small molecule antagonists of the estrogen receptor alpha (ER-alpha) signaling pathway using the BG1 cell line in the presence of 0.1 nM 17-beta-estradiol - cell viability counter screen (AID 1259241); further: nearly all actives have a fitted effect of over 40% in size
# Method in brief: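 Estradiol-stimulated (0.1 nM) VM7Luc4E2 cells exposed to compounds 22 hr; viability measured by fluorescence of cleaved CellTiter-Fluor substrate after 30 min.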
# [6] = qHTS assay to identify small molecule antagonists of the androgen receptor (AR) signaling pathway using the MDA cell line in the presence of 0.5 nM R1881 - cell viability counter screen (AID 1259242); further: nearly all actives have a fitted effect of over 45% in size
# Method in brief: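 MDA-kb2 cells (human breast carcinoma, stably carrying MMTV-luciferase reporter) were exposed to compounds with 0.5 nM R1881 (final) for 16 hr at 37C, 0% CO2; viability then read as live-cell protease fluorescence (CellTiter-Fluor, 30 min) in the same wells.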
# [7] = qHTS assay to identify small molecule HDAC inhibitors (AID 1259364); further: top concentration of the series differs between compounds; nearly all actives have a fitted effect of over 45% in size
# Method in brief: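 Wild-type HCT-116 cells were plated overnight, exposed to compounds for 2 h at 37 °C, then given HDAC-Glo class I/II luminogenic reagent for 30 min at room temperature before luminescence was read.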
# [8] = qHTS assay to identify small molecule HDAC inhibitors - cell viability counter screen (AID 1259365); further: series mostly up to about 92 µM; nearly all actives have a fitted effect of over 50% in size
# Method in brief: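 After overnight seeding at 1,500 cells per well, wild-type HCT-116 cultures took up compounds in DMSO for 2hr at 37 C. Viable cell content came from luminescence with CellTiter-Glo.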
# [9] = qHTS assay to identify small molecule agonists of the sonic hedgehog signaling (Shh) pathway - cell viability counter screen (AID 1259366); further: nearly all actives have a fitted effect of over 50% in size
# Method in brief: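 Same-well cytotoxicity read. Gli1-Luc reporter 3T3 cells; compounds 24hr, 37C/5% CO2; CellTiter-Fluor fluorescence.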
# [10] = qHTS assay to identify small molecule antagonists of the sonic hedgehog signaling (Shh) pathway - cell viability counter screen (AID 1259367); further: nearly all actives have a fitted effect of over 55% in size
# Method in brief: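 NIH/3T3-derived Gli1-Luc reporter cells, 2,000/well, plated 4 hr before compound addition, then stimulated with conditioned medium for 24 hr at 37C. Viability measured in the same wells by CellTiter-Fluor fluorescence, reagent added at 23 hr for 1 hr.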
# [11] = qHTS assay to identify small molecule agonists of the sonic hedgehog signaling (Shh) pathway (AID 1259368; calls by dose curve; further: series mostly up to about 92 µM; nearly all actives have a fitted effect of over 15% in size)
# Method in brief: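 NIH/3T3-derived 3T3Gli1-Luc cells carrying a stably integrated Gli1 response element–firefly luciferase reporter were plated, left 4 hr at 37 C, then given compounds in DMSO for 24 hr. Luminescence was read 30 min after adding luciferase reagent.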
# [12] = qHTS assay to identify small molecule antagonists of the sonic hedgehog signaling (Shh) pathway (AID 1259369; calls by dose curve; further: nearly all actives have a fitted effect of over 45% in size; further: potency means the concentration at half of the fitted maximal effect)
# Method in brief: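 NIH/3T3-derived 3T3Gli1-Luc cells with stably integrated Gli1-Luc reporter were preincubated 4hr at 37 C, then given compounds in DMSO plus Shh conditioned medium and incubated 24hr. Firefly luciferase luminescence read after 30min reagent at room temperature.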
# [13] = qHTS assay to identify small molecule agonists of the androgen receptor (AR) signaling pathway in the presence of an antagonist - cell viability counter screen (AID 1259379); further: series mostly up to about 92 µM; nearly all actives have a fitted effect of over 25% in size
# Method in brief: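 MDA-kb2 human breast carcinoma cells (stable MMTV-luciferase, AR/GR responsive) were seeded 3,000 cells/well, pre-incubated 5 hr at 37C without CO2, then given 3.0uM nilutamide and compounds at 15 concentrations for 16 hr. Viability was read by CellTiter-Fluor fluorescence.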
# [14] = qHTS assay to identify small molecule agonists of the estrogen receptor beta (ER-beta) signaling pathway - cell viability counter screen (AID 1259380); further: nearly all actives have a fitted effect of over 30% in size; further: potency means the concentration at half of the fitted maximal effect
# Method in brief: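 ER-beta-UAS-bla HEK293T cells in medium with 2% charcoal-stripped FBS were preincubated 6 hr at 37C, dosed with compound in DMSO for 16 hr, then after the bla read, CellTiter-Glo was added for 30 min at room temperature; luminescence recorded.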
# [15] = molecular target: Estrogen receptor (Homo sapiens) (UniProt P03372); experiment: qHTS assay to identify small molecule antagonists of the estrogen receptor alpha (ER-alpha) signaling pathway using the BG1 cell line in the presence of 0.1 nM 17-beta-estradiol (AID 1259244); further: nearly all actives have a fitted effect of over 50% in size; further: potency means the concentration at half of the fitted maximal effect
# Method in brief: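 VM7Luc4E2 cells (endogenous full-length ER-alpha, stable 4xERE-luciferase) were grown 5 days in phenol red-free medium with charcoal-stripped FBS, then exposed 22 h at 37C to compounds plus 0.1 nM (final) 17beta-estradiol; ONE-Glo luminescence read-out.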
# [16] = qHTS assay to identify small molecule phospholipidosis (PLD) inducers (AID 1259344; active means well fitted curve in the direction sought with a large enough effect; an effect the other way counts as inactive or inconclusive)
# Method in brief: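 HepG2 cells, 900/well, treated with compound plus LipidTOX Red for 24 h at 37 C; amiodarone positive and DMSO negative controls. Fixed with paraformaldehyde/Hoechst, then high-content imaging scored LipidTOX pit count and integrated intensity per well and per cell.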
# [17] = molecular target: Estrogen receptor beta (Homo sapiens) (UniProt Q92731); experiment: qHTS assay to identify small molecule agonists of the estrogen receptor beta (ER-beta) signaling pathway (AID 1259377; active means well fitted activation curve with a large enough effect in the signal ratio in the repeat runs, not every such curve was filed as active; the % refers to the signal ratio)
# Method in brief: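 Read-out: beta-lactamase FRET fluorescence. Cell line: ER-beta-UAS-bla HEK293T in 2% charcoal-stripped FBS. Exposure: 16 hr at 37C. Substrate step: 2 h at room temperature.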
# [18] = molecular target: Estrogen receptor beta (Homo sapiens) (UniProt Q92731); experiment: qHTS assay to identify small molecule antagonists of the estrogen receptor beta (ER-beta) signaling pathway (AID 1259378; active means well fitted inhibition curve with a large enough effect in the signal ratio in the repeat runs, not every such curve was filed as active; the % refers to the signal ratio)
# Method in brief: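 ER-beta-UAS-bla HEK293T cells in 2% charcoal-stripped FBS medium treated with compound plus 1nM final 17-beta-estradiol for 16 hr at 37C. Beta-lactamase reporter read by FRET substrate fluorescence after 2 hours at room temperature.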
# [19] = qHTS RealTime-Glo MT Cell Viability Assay in HepG2 cells - 0 hour (AID 1224889); further: nearly all actives have a fitted effect of over 50% in size
# Method in brief: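 Cell number in HepG2 cultures estimated from NanoLuc luminescence generated by metabolic reduction of a prosubstrate by living cells. The homogeneous, nonlytic format allowed repeated reads at 0, 8, 16, 24, 32 and 40 h of compound exposure.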
# Chain of Estrogen receptor beta (Homo sapiens) (Q92731 whole entry, looked up): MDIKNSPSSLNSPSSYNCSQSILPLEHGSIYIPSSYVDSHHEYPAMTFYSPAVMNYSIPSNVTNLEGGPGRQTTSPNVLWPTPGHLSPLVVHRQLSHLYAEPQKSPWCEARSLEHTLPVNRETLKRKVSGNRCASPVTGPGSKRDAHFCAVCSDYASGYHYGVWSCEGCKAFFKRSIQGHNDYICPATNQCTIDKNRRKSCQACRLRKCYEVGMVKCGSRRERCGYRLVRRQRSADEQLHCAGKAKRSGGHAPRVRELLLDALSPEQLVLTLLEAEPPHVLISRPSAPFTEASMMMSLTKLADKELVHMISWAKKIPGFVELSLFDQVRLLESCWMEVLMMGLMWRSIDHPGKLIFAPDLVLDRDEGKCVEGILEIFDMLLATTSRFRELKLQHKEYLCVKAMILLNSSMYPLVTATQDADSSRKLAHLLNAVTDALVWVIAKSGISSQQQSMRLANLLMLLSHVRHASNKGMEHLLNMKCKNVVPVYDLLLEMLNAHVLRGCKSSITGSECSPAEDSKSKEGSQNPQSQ
# Chain of Estrogen receptor (Homo sapiens) (P03372 whole entry, looked up): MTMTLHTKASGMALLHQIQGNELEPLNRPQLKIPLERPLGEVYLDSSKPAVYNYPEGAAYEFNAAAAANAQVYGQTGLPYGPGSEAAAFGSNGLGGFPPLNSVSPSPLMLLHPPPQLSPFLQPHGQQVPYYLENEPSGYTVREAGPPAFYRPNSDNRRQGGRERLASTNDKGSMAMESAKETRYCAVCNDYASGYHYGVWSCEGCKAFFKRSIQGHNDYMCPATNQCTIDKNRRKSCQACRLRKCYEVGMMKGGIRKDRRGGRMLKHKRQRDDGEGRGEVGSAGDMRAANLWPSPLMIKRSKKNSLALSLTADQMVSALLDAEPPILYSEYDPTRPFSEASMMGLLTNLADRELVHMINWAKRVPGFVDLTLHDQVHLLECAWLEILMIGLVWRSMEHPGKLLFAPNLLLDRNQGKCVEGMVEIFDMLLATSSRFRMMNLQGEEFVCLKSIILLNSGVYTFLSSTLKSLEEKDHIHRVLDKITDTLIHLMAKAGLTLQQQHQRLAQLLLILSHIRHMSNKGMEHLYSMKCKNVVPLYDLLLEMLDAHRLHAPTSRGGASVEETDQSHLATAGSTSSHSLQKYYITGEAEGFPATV
structure (smiles),measurement,setting,value
O=C(O)c1cc(C(=O)O)cc(S(=O)(=O)O)c1,Potency,[1],inactive
same,Potency,[2],inactive
same,outcome,[3],inactive
same,Potency,[4],inactive
same,Potency,[5],inactive
same,outcome,[6],inactive
same,Potency,[7],inactive
same,outcome,[8],inactive
same,Potency,[9],inactive
same,Potency,[10],inactive
same,outcome,[11],inactive
same,Potency,[12],inactive
same,Potency,[13],inactive
same,Potency,[14],inactive
CCN(CC)CCCC(C)Nc1ccnc2cc(Cl)ccc12 (configuration not stated),"activity change, negative = cytotoxicity",[1],-16.8% [at 6.97 µM] (inactive)
same,"activity change, negative = cytotoxicity",[2],-9.86% [at 6.97 µM] (inactive)
same,cytotoxicity increase,[4],3.33% [at 6.97 µM] (inactive) and 10.4% [at 15.8 µM] (inactive)
same,"viability change, negative = cytotoxic",[6],-8.89% [at 8.39 µM] (inactive)
same,"activity change, negative = inhibition",[15],35.5% [at 8.39 µM] (inactive) and -0.903% [at 19 µM] (inactive)
same,outcome,[16],inactive
same,"activity change, negative = inhibition",[7],5.21% [at 8.39 µM] (inactive) and -11.7% [at 19 µM] (inactive)
same,"activity change, negative = cytotoxicity",[8],1.29% [at 8.39 µM] (inactive) and -0.194% [at 19 µM] (inactive)
same,"viability change, negative = cytotoxic",[9],4.99% [at 8.39 µM] (inactive) and -9.75% [at 19 µM] (inactive)
same,"viability change, negative = cytotoxic",[10],-9.15% [at 8.39 µM] (inactive) and -19.2% [at 19 µM] (inactive)
same,Potency,[12],5.8 µM (active)
same,"activity change, negative = inhibition",[12],-20.4% [at 8.39 µM] (inactive)
same,activation,[17],1.76% [at 8.39 µM] (inactive) and 0.415% [at 19 µM] (inactive)
same,"activity, negative = inhibition",[18],-11.4% [at 8.39 µM] (inactive)
same,"activity change, negative = cytotoxicity",[13],-10.8% [at 8.39 µM] (inactive)
same,"activity change, negative = cytotoxicity",[14],-12.8% [at 8.39 µM] (inactive) and -6.59% [at 19 µM] (inactive)
CCc1ccc(CCOc2ccc(CC3SC(=O)NC3=O)cc2)nc1 (configuration not stated),Potency,[1],inactive
same,Potency,[2],inactive
same,outcome,[3],inactive
same,Potency,[4],inactive
same,Potency,[5],inactive
same,outcome,[6],inactive
same,Potency,[15],54.5 µM (active) and inactive
same,outcome,[16],inactive
same,Potency,[7],inactive
same,outcome,[8],inactive
same,Potency,[9],inactive
same,Potency,[10],inactive
same,Potency,[12],inactive
same,Potency,[17],inactive
same,Potency,[13],inactive
same,Potency,[14],inactive
c1ccc2scnc2c1,Potency,[1],inactive
same,Potency,[2],inactive
same,outcome,[3],inactive
same,Potency,[19],inactive
same,Potency,[4],inactive
same,Potency,[5],inactive
same,outcome,[6],inactive
same,Potency,[15],inactive
same,Potency,[7],inactive
same,outcome,[8],inactive
same,Potency,[9],inactive
same,Potency,[10],inactive
same,Potency,[12],inactive
same,Potency,[17],inactive
same,Potency,[18],inactive
same,Potency,[13],inactive
same,Potency,[14],inactive
CC[C@H](C)C(=O)O[C@H]1C[C@@H](C)C=C2C=C[C@H](C)[C@H](CC[C@@H]3C[C@@H](O)CC(=O)O3)[C@H]21,Potency,[1],inactive
same,Potency,[2],inactive
same,outcome,[3],inactive
same,Potency,[4],inactive
same,Potency,[5],inactive
same,outcome,[6],inactive
same,Potency,[15],inactive
same,outcome,[16],inactive
same,Potency,[7],inactive
same,outcome,[8],inactive
same,Potency,[9],inactive
same,Potency,[10],inactive
same,outcome,[11],inactive
same,Potency,[17],inactive
same,Potency,[13],inactive
same,Potency,[14],34.9 µM (active) and 30.5 µM (active) and 15 µM (active)
Cc1cc(C)c(C)cc1C,Potency,[1],inactive
same,Potency,[2],inactive
same,outcome,[3],inactive
same,Potency,[19],inactive
same,Potency,[4],inactive
same,Potency,[5],inactive
same,outcome,[6],inactive
same,Potency,[15],inactive
same,Potency,[7],inactive
same,outcome,[8],inactive
same,Potency,[9],inactive
same,Potency,[10],inactive
same,outcome,[11],inactive
same,Potency,[12],inactive
same,Potency,[13],inactive
same,Potency,[14],inactive
CC(=O)Nc1cccc(O)c1,Potency,[1],inactive
same,Potency,[2],inactive
same,outcome,[3],inactive
same,Potency,[4],inactive
same,Potency,[5],inactive
same,outcome,[6],inactive
same,Potency,[15],inactive
same,outcome,[16],inactive
same,Potency,[7],inactive
same,outcome,[8],inactive
same,Potency,[9],inactive
same,Potency,[10],inactive
same,Potency,[12],inactive
same,Potency,[17],inactive
same,Potency,[18],inactive
same,Potency,[13],inactive
same,Potency,[14],inactive
